# Measurements taken from PubChem BioAssay (EPA / NIEHS).
# Where “and” joins values, the source holds several entries; their conditions need not be identical. Equal entries are not always repeated. Calls of active or inactive are those of the source. How the source made its calls: active means hit-call score of the fitted dose curve at least 0.9, where 1 is the maximum; inactive means score below 0.9.
# Test: CEETOX_H295R_OHPROG: CeeTox H295R High-throughput Steroidogenesis Assay for OH-Progesterone (OHPROG) (AID 2283435)
# Conditions: actives raise or lower the signal
# Procedure: CEETOX_H295R is a cell-based, multiplexed-readout assay that uses H295R, a human adrenal gland cell line, with measurements taken at 48 hours after chemical dosing in a 96-well plate.CEETOX_H295R_OHPROG is one of 23 assay component(s) measured or calculated from the CEETOX_H295R assay. It is designed to make measurements of hormone induction, a form of inducible reporter, as detected with absorbance signals by HPLC-MS-MS technology.Data from the assay component CEETOX_H295R_OHPROG was analyzed into 1 assay endpoint. This assay endpoint, CEETOX_H295R_OHPROG, was analyzed with bidirectional fitting relative to DMSO as the negative control and baseline of activity. Using a type of inducible reporter, gain or loss-of-signal activity using HPLC-MS-MS was used to understand synthesis of 17alpha-hydroxyprogesterone in H295R cell line at 48hr of chemical exposure. To generalize the intended target to other relatable targets, this assay endpoint is annotated to the steroid hormone intended target family, where the subfamily is progestagens.
# Cell culture and media preparation procedures were conducted in accordance with OECD Test No. 456 guidelines, with minor modifications. H295R cells (ATCC CRL-2128) were expanded for 5 passages and frozen in batches in liquid nitrogen. Prior to the steroidogenesis assay, H295R cells were thawed and passed at least 4 times. The maximum passage was 10. Cells were maintained in a 1:1 mixture of DMEM/F12 supplemented with 5ml/L ITS+ Premix (BD Bioscience) and 12.5 ml/L Nu-Serum (BD Bioscience). After seeding cells into 96-well plates at 50-60% confluency, cells were allowed to adhere overnight. Prior to chemical testing, culture medium was replaced with 175 uL medium containing 10 uM forskolin to stimulate steroidogenesis for 48 hours. Following prestimulation, forskolin medium was replaced with medium containing test chemical solubilized in DMSO (ensuring a final concentration of 0.1% DMSO). Test chemicals were incubated for 48 hours, then the medium was removed and split into 2 vials containing approximately 75uL each, and stored at -80 C prior to hormone analysis. For steroid quantification, media samples were shipped to OpAns, LLC (Durham, NC) on dry ice, and samples were thawed to room temperature prior to liquid-liquid extraction. Steroid hormones were extracted from media samples using methyl tertbutyl ether (MTBE). An extra derivatization with dansyl chloride was included for estrogen (estrone and estradiol) detection only. Steroid hormones were separated by HPLC, eluted using a reverse phase C18 gradient with electrospray positive ionization, followed by quantification by tandem mass spectrometry (MS/MS). Data were acquired on a MassHunter Workstation Acquisition version B03.01 (Agilent Technologies, Inc.) and processed using MassHunter Quantitative Analysis for QQQ. Accuracy was determined for each hormone analyte from 3 standards to determine upper and lower limits of quantification (ULOQ and LLOQ, respectively) using a 7-point standard curve. Precision and accuracy of the extraction and quantification methods were calculated as the percent relative standard deviation (%RSD) of the spiked standards and percent spiked standard recovered, respectively. […] Test medium was removed following chemical exposure, and cell viability was evaluated in the same wells by MTT. MTT procedures were as follows: after removal of test medium, 500 uL of 0.5 mg/ml of 3-[4,5-dimethylthiazol-2-y]2,5-diphenyltetrazoliumbromide solution was added to the cells. Following a 4-hour incubation at 37 C and 5% CO2 to allow formazan-crystal formation, the MTT solution was removed and blue formazan salt crystals were solubilized using 500uL anhydrous isopropanol with shaking for 20 minutes. Absorbance was read at 570 and 650nm using a Packard Fusion microplate reader. Background correction of absorbance units was used to determine percent change relative to controls. […]
Compound,AC50,outcome
N#Cc1c(-c2ccc(Cl)cc2)[nH]c(C(F)(F)F)c1Br,0.282 µM (active),
CC(C)(C)c1ccc(O)cc1,24.2 µM (active),
CCOP(=S)(NC(C)C)Oc1ccccc1C(=O)OC(C)C (stereo unspecified),4.65 µM (active),
Nc1ccc(Cl)cc1,25.5 µM (active),
CCCCc1ccc(O)cc1,,inactive
O=P(Oc1ccccc1)(Oc1ccccc1)Oc1ccccc1,1.85 µM (active),
Oc1ccc(I)cc1,18.6 µM (active),
CC(C)Nc1ccc(Nc2ccccc2)cc1,,inactive
c1ccc2c(c1)Nc1ccccc1S2,20.4 µM (active) and 25 µM (active) and 18.1 µM (active),
CCC(C)(C)c1ccc(O)cc1,15.5 µM (active),
CCOP(=S)(OCC)SCn1nnc2ccccc2c1=O,10 µM (active),
Nc1ccc2ccccc2c1,13.9 µM (active),
Cc1cccc(N)c1,,inactive
CCNc1nc(Cl)nc(NC(C)(C)C)n1,,inactive
CCCCOCCOP(=O)(OCCOCCCC)OCCOCCCC,,inactive
ClC(Cl)=C(c1ccc(Cl)cc1)c1ccccc1Cl,,inactive
CC(=O)c1ccc(-c2ccccc2)cc1,25.8 µM (active),
c1ccc(OP(Oc2ccccc2)Oc2ccccc2)cc1,,inactive
Nc1ccc([N+](=O)[O-])cc1Cl,,inactive
COP(N)(=S)OC,,inactive
O=S1(=O)OCC2C(CO1)C1(Cl)C(Cl)=C(Cl)C2(Cl)C1(Cl)Cl (stereo unspecified),10 µM (active),
CCOP(=S)(Oc1ccc([N+](=O)[O-])cc1)c1ccccc1 (stereo unspecified),0.404 µM (active),
Cc1ccc(O)cc1C,,inactive
Nc1cc2c3c(c1)C(c1ccccc1)=N[C@@H](NC(=O)c1cccnc1)C(=O)N3CC2,4.41 µM (active),
CO/N=C(/C(=O)OC)c1ccccc1COc1ccccc1C,4.07 µM (active),
O=S(=O)(c1ccc(O)cc1)c1ccc(O)cc1,0.82 µM (active),
